This note sets out measurements from PubChem BioAssay AID2284163 (EPA ToxCast).

The source made the active and inactive calls. How the source made its calls: active means hit-call score of the fitted dose curve at least 0.9, where 1 is the maximum; inactive means score below 0.9.

Sequence of Oxytocin receptor (Homo sapiens) (P30559 whole entry, looked up): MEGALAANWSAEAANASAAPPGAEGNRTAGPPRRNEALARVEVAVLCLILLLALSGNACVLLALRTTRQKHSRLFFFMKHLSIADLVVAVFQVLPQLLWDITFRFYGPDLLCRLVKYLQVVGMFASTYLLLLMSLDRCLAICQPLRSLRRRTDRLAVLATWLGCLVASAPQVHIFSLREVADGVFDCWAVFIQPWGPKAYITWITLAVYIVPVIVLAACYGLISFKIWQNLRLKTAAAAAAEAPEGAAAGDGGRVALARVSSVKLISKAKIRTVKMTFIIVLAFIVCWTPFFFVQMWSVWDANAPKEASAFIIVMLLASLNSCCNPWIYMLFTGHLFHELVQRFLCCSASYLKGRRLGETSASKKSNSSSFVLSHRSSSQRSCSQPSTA

This assay addresses Oxytocin receptor (Homo sapiens) (UniProt P30559). In words: ERF_FR_GPCR_hOXTR: Eurofins (ERF) G Protein-Coupled Receptor (GPCR) Radioligand Binding LeadHunter Assay for human Vasopressin / Oxytocin Receptor OT Agonism. The protocol:
ERF_FR_GPCR_hOXTR is a biochemical, single-readout assay that uses extracted gene-proteins in a cell-free assay. Measurements were taken 2 hour after chemical dosing in a 96-well plate. See OT Human Vasopressin / Oxytocin GPCR Binding (Agonist Radioligand) Assay, Cerep.ERF_FR_GPCR_hOXTR is an assay component calculated from the ERF_FR_GPCR_hOXTR assay. It is designed to measure radioligand binding using a type of binding reporter as detected by scintillation counting with radiometry technology.Data from the assay component ERF_FR_GPCR_hOXTR was analyzed at the assay endpoint, ERF_FR_GPCR_hOXTR, in the positive analysis fitting direction relative to DMSO as the negative control and baseline of activity. Using a type of binding reporter, gain-of-signal activity can be used to understand changes in binding as they relate to gene OXTR. To generalize the intended target to other relatable targets, this assay endpoint is annotated to the gpcr intended target family, where the subfamily is vasopressin and oxytocin.
Human cells are incubated for 60 minutes at room temprature with [3H] Oxytocin ligand (0.8 nM) and OXYTOCIN as control inhibitor. Test Sample Requirements: Minimum for 1) Screen: 60 ul of 10 mM stock -OR- 1 mg (pre-weighed) for 10 uM final testing. 2) Dose Response: 90 ul of 10 mM stock -OR- 1 mg (pre-weighed) for a top concentration at 10 uM.
In the case of `CCCCC[C@H](O)CC(=O)CCc1ccc(O)c(OC)c1`, the call was inactive.
